Records with an inconclusive call do not appear. Calls of active or inactive are those of the source. The calls were made as follows: active = hit-call score of the fitted dose curve at least 0.9, where 1 is the maximum; inconclusive = response in the unintended direction; inactive = score below 0.9.
Columns and labels:
[1] = molecular target: human Adenosine A2a Receptor (AdoRA2a), ADORA2A (gene 135) (UniProt P29274); assay: NVS_GPCR_hAdoRA2a: NovaScreen (NVS) G Protein-Coupled Receptor Assay for human Adenosine A2a Receptor (AdoRA2a) (AID 2283256)
Chain of human Adenosine A2a Receptor (AdoRA2a), ADORA2A (gene 135) (P29274 whole entry, looked up): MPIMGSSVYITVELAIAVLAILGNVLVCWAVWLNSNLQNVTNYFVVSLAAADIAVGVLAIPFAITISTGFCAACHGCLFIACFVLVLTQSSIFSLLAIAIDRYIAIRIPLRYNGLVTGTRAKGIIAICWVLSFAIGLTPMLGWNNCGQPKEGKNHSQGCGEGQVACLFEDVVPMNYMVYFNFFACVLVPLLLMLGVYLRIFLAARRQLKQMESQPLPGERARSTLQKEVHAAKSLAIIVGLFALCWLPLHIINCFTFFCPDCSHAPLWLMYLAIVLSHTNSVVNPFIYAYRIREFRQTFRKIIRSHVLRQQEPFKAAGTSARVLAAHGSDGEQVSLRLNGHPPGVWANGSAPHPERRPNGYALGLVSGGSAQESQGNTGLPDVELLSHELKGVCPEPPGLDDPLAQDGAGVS
Outline: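 Radioligand displacement on HEK293-derived membrane protein, cell-free; filter-based scintillation counting 1.5 hours after dosing, loss of signal vs DMSO. Single-point duplicate screen at 25 uM, actives retested in concentration series.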

[2] = molecular target: human Adrenergic, Beta 1 Receptor (Adrb1), ADRB1 (gene 153) (UniProt P08588); assay: NVS_GPCR_hAdrb1: NovaScreen (NVS) G Protein-Coupled Receptor Assay for human Adrenergic, Beta 1 Receptor (Adrb1) (AID 2283258)
Chain of human Adrenergic, Beta 1 Receptor (Adrb1), ADRB1 (gene 153) (P08588 whole entry, looked up): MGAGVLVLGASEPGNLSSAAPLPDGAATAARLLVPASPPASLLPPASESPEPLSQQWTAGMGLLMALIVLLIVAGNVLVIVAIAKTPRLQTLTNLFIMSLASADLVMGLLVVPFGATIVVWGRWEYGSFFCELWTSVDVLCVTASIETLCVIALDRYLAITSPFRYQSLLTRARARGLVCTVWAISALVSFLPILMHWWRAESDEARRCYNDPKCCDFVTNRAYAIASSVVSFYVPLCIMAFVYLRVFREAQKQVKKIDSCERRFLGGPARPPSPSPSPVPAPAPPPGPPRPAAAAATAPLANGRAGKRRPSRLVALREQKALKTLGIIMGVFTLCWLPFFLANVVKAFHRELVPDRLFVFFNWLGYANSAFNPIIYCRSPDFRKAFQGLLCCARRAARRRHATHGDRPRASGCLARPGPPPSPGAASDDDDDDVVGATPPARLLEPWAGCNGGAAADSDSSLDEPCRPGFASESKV
Outline: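 Cell-free radioligand displacement on receptor from human neuroepithelioma cells; 2 h after dosing, filter-based scintillation counting. Primary screen in duplicate at 25 uM, actives retested in concentration series; loss of signal vs DMSO baseline.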

[3] = molecular target: human Serotonin, 5-Hydroxytryptamine Receptor 2A (5HT2A), HTR2A (gene 3356) (UniProt P28223); assay: NVS_GPCR_h5HT2A: NovaScreen (NVS) G Protein-Coupled Receptor Assay for human Serotonin, 5-Hydroxytryptamine Receptor 2A (5HT2A) (AID 2283249)
Chain of human Serotonin, 5-Hydroxytryptamine Receptor 2A (5HT2A), HTR2A (gene 3356) (P28223 whole entry, looked up): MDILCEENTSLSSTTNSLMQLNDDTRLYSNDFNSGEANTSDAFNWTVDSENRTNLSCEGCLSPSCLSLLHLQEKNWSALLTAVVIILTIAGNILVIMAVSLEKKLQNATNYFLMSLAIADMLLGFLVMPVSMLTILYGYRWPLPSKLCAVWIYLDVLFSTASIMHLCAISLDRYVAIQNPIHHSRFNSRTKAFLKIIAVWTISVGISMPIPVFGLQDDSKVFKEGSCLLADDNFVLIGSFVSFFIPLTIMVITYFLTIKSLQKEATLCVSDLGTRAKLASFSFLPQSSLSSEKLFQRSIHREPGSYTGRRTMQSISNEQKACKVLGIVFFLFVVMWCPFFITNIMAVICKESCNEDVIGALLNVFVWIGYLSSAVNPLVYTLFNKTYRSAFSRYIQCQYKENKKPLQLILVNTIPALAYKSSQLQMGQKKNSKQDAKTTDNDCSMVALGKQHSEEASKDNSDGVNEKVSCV
Outline: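 Human cortex membranes, cell-free radioligand binding; filter-based scintillation read 1.5 h after dosing. Duplicate screen at 25 uM first; displacement of specific binding (loss of signal) versus DMSO.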

[4] = molecular target: human Serotonin, 5-Hydroxytryptamine Receptor 5A (5HT5A), HTR5A (gene 3361) (UniProt P47898); assay: NVS_GPCR_h5HT5A: NovaScreen (NVS) G Protein-Coupled Receptor Assay for human Serotonin, 5-Hydroxytryptamine Receptor 5A (5HT5A) (AID 2283251)
Chain of human Serotonin, 5-Hydroxytryptamine Receptor 5A (5HT5A), HTR5A (gene 3361) (P47898 whole entry, looked up): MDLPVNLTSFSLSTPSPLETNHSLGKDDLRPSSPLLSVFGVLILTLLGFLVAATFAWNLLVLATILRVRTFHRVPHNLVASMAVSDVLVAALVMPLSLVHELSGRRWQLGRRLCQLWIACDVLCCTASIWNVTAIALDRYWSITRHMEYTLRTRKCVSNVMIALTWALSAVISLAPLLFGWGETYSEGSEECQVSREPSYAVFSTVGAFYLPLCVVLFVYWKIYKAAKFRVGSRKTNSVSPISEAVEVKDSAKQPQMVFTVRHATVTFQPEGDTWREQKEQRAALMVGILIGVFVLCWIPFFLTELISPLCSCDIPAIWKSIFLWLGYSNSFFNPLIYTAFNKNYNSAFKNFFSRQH
Outline: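 Cell-free radioligand displacement binding on HEK293-derived membrane protein, 1 h incubation, filter-based scintillation counting. Primary screen in duplicate at 25 uM, actives followed in concentration series; loss of signal fitted versus DMSO.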

[5] = molecular target: guinea pig Opioid, Kappa 1 Receptor (OpiateK), OPRK1 (gene 100135587) (UniProt P41144); assay: NVS_GPCR_gOpiateK: NovaScreen (NVS) G Protein-Coupled Receptor Assay for guinea pig Opioid, Kappa 1 Receptor (OpiateK) (AID 2283252);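 also: radioligand displacement from kappa opioid receptor in guinea pig cerebellar membranes; active means reduced radioligand binding relative to DMSO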
Chain of guinea pig Opioid, Kappa 1 Receptor (OpiateK), OPRK1 (gene 100135587) (P41144 whole entry, looked up): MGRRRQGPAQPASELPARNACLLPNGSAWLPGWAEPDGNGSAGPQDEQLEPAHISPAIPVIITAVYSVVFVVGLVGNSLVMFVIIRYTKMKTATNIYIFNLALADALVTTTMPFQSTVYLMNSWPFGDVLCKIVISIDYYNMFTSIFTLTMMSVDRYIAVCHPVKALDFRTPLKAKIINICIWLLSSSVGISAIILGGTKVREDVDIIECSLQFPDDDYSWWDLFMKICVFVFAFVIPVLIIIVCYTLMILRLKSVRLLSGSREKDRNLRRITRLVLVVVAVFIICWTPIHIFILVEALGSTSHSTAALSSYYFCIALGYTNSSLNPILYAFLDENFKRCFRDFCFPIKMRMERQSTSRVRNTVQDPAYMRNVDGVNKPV
Outline: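 Signal is scintillation counts of filter-trapped radioligand bound to guinea pig cerebellar membrane receptor, measured 2 hours post-dosing. Activity is loss of binding versus DMSO, first at 25 uM in duplicate, then as concentration series for actives.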

[6] = molecular target: human Serotonin, 5-Hydroxytryptamine Receptor 6 (5HT6), HTR6 (gene 3362) (UniProt P50406); assay: NVS_GPCR_h5HT6: NovaScreen (NVS) G Protein-Coupled Receptor Assay for human Serotonin, 5-Hydroxytryptamine Receptor 6 (5HT6) (AID 2283253)
Chain of human Serotonin, 5-Hydroxytryptamine Receptor 6 (5HT6), HTR6 (gene 3362) (P50406 whole entry, looked up): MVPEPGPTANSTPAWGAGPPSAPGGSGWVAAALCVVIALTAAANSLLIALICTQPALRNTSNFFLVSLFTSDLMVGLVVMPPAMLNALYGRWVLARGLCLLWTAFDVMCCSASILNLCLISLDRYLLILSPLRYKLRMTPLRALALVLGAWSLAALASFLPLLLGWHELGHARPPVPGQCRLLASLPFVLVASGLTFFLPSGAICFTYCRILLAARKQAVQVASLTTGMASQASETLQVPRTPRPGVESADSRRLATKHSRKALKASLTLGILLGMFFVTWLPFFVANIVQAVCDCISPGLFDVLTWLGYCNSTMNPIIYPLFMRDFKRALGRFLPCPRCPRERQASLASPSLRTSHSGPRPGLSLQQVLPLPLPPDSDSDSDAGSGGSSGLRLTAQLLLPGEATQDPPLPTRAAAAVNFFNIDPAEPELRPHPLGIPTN
Outline: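 Radioligand binding to 5HT6 in HEK293-derived membranes, cell-free, 1 h after dosing; bound ligand measured by filter-based scintillation counting. Primary screen in duplicate at 25 uM; actives retested in concentration series.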

[7] = molecular target: human Adenosine A1 Receptor (AdoRA1), ADORA1 (gene 134) (UniProt P30542); assay: NVS_GPCR_hAdoRA1: NovaScreen (NVS) G Protein-Coupled Receptor Assay for human Adenosine A1 Receptor (AdoRA1) (AID 2283254)
Chain of human Adenosine A1 Receptor (AdoRA1), ADORA1 (gene 134) (P30542 whole entry, looked up): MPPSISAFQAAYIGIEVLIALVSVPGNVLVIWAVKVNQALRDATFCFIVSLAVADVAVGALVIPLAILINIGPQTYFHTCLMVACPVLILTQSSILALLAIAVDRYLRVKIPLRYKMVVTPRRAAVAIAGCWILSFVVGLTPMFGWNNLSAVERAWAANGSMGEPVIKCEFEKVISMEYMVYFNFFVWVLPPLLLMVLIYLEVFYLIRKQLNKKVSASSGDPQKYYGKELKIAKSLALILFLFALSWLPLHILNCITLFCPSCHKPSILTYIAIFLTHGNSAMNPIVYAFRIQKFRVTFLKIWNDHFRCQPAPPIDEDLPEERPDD
Outline: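 Radioligand competition binding on human cortical membranes, 1 h after compound addition; bound radioactivity read by filtration and scintillation counting. Loss of signal versus DMSO baseline scored as displacement; primary screen duplicate at 25 uM, actives retested in concentration series.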

[8] = molecular target: human Adrenergic, Alpha 2c Receptor (Adra2C), ADRA2C (gene 152) (UniProt P18825); assay: NVS_GPCR_hAdra2C: NovaScreen (NVS) G Protein-Coupled Receptor Assay for human Adrenergic, Alpha 2c Receptor (Adra2C) (AID 2283259)
Chain of human Adrenergic, Alpha 2c Receptor (Adra2C), ADRA2C (gene 152) (P18825 whole entry, looked up): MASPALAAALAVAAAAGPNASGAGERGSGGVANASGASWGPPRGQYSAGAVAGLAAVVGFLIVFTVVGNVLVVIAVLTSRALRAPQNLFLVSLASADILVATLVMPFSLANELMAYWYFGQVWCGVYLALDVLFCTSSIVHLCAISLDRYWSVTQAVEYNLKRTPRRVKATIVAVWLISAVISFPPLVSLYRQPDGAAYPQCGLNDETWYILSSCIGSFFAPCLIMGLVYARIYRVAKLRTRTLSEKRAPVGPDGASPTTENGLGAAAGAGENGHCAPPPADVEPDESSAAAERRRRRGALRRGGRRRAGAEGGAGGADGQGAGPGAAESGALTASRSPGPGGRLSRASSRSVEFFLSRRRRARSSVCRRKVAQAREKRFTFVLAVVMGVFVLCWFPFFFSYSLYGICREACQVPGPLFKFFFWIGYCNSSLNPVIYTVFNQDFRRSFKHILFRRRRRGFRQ
Outline: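 Radioligand binding on Sf9-expressed receptor membranes, 1 h after chemical dosing, filter-based scintillation read-out. Loss of binding fitted positively versus DMSO; primary duplicate screen at 25 uM, actives retested in concentration series.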

[9] = tested on: guinea pig Muscarinic, Peripheral (Mperiperal) Receptor, Non-selective Binding, gene 100379235; assay: NVS_GPCR_gMPeripheral_NonSelective: NovaScreen (NVS) G Protein-Coupled Receptor Assay for guinea pig Muscarinic, Peripheral (Mperiperal) Receptor, Non-selective Binding (AID 2283250)
Outline: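 Guinea pig bladder membranes, radioligand binding read 1 h after dosing by filter scintillation counting; loss of signal vs DMSO. Primary duplicate screen at 25 uM, then concentration-response up to 50 uM.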

[10] = molecular target: human Adrenergic, Alpha 2A Receptor (Adra2A), ADRA2A (gene 150) (UniProt P08913); assay: NVS_GPCR_hAdra2A: NovaScreen (NVS) G Protein-Coupled Receptor Assay for human Adrenergic, Alpha 2A Receptor (Adra2A) (AID 2283257)
Chain of human Adrenergic, Alpha 2A Receptor (Adra2A), ADRA2A (gene 150) (P08913 whole entry, looked up): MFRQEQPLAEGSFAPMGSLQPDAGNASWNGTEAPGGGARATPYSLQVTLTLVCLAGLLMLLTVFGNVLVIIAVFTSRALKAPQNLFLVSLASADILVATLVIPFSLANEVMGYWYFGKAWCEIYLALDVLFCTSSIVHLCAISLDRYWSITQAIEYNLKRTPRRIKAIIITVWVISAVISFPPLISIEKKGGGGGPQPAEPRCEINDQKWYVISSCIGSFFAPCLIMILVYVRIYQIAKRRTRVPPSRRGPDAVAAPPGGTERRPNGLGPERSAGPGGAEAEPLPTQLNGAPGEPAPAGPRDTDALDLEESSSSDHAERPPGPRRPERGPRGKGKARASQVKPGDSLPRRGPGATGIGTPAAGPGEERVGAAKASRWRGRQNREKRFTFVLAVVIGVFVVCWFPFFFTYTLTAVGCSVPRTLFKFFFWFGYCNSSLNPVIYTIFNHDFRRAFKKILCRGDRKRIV
Outline: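 Radioligand filter-binding was run on HT29-derived membranes, cell-free, read by scintillation counting 1 h after dosing. Primary screening was in duplicate at 25 uM, with concentration series in follow-up. Loss of signal versus DMSO indicates displacement.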

CC(C)(C)c1ccc(O)c(C(C)(C)C)c1
outcome [1]: inactive

CCCCCCCCCCCCCCCS(=O)(=O)Oc1ccccc1
outcome [2]: inactive

CN1CCN(c2ccccc2/C=C2\SCCN(c3ccc(Cl)c(Cl)c3)C2=O)CC1
AC50 [3]: 1.9 µM (active)
AC50 [4]: 0.302 µM (active)
AC50 [5]: 3.39 µM (active)
AC50 [6]: 1.45 µM (active)
AC50 [2]: 3.51 µM (active)

CC[C@H](c1ccc(O)cc1)[C@@H](CC)c1ccc(O)cc1
AC50 [4]: 1.69 µM (active)
outcome [5]: inactive
AC50 [7]: 8.65 µM (active)
AC50 [1]: 12.4 µM (active)
outcome [8]: inactive

O=C(O)Cc1cc(I)c(Oc2cc(I)c(O)c(I)c2)c(I)c1
outcome [4]: inactive
outcome [7]: inactive

C#C[C@]1(O)CC[C@H]2[C@@H]3CCC4=CC(=O)CC[C@@H]4[C@H]3CC[C@@]21C
outcome [5]: inactive

CC[C@H](C)[C@@H](C(=O)O)n1sc2ccccc2c1=O
AC50 [5]: 12.7 µM (active)

CC#C[C@]1(O)CC[C@H]2[C@@H]3CCC4=CC(=O)CCC4=C3[C@@H](c3ccc(N(C)C)cc3)C[C@@]21C
outcome [7]: inactive
outcome [1]: inactive

CC(=O)NC1(c2cccc(F)c2)CCN(CC[C@@]2(c3ccc(Cl)c(Cl)c3)CN(c3ccccc3)C(=O)CO2)CC1
AC50 [3]: 1.9 µM (active)
AC50 [9]: 20.8 µM (active)
AC50 [4]: 28.3 µM (active)
AC50 [5]: 20.8 µM (active)
AC50 [6]: 5.94 µM (active)

CN1CCC[C@H]1c1cccnc1
outcome [9]: inactive

NC(=O)N(O)[C@@H]1C=C[C@H](Oc2cccc(Oc3ccc(F)cc3)c2)C1
AC50 [4]: 14 µM (active)
AC50 [10]: 6.62 µM (active)
outcome [2]: inactive

NC(=O)N1C(=O)C(C(=O)c2cc(Cl)cs2)c2cc(F)c(Cl)cc21 (configuration not stated)
AC50 [4]: 41.3 µM (active)
AC50 [7]: 8.46 µM (active)
AC50 [1]: 19.7 µM (active)
outcome [2]: inactive
AC50 [8]: 25 µM (active)

Reference: PubChem BioAssay (EPA / NIEHS)
